# Only some compounds are listed: those with a hit (about 19% of all), similar ones and a draw of the others.
# IL1B secr inh = inhibitors of inflammasome signaling (IL-1 beta secretion) | 360,000 compounds, 4.7% hits | AID 743279 | THP-1 LPS/ATP IL-1B secretion, AlphaLISA, 16 h; hits give low values | activity change, % at 57.5 µM; in the data active = activity change below about -50%; inconclusive = mostly about -30% to -49%
#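 THP-1 cells pretreated 1 hr with compounds (up to 57.5 uM final), then stimulated with LPS (250 ng/mL final) plus ATP (1.25 mM final); secreted IL-1B measured by AlphaLISA after 16 hr, decreased signal indicating inhibition.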
# HT1080 IDH1KD tx = kills HT-1080 cells with IDH1 knockdown; HT-1080 IDH1 knockdown viability, ATP luminescence, 48 h; Potency, µM (top dose mostly 46.1 µM), inactives show at the top dose activity, negative = toxicity, actives largely listed as cytotoxic; 360,000 compounds, 2% hits; AID 686971;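 also: potency is read from the fitted curve at half-maximal effect; 0% = DMSO wells and -100% = cell-free medium wells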
#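 Using the IDH1-knockdown HT-1080 line run in the same batch and compound series as the NT line, viability after 48 h at 37 °C was determined by CellTiter-Glo luminescence and expressed as % activity.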
# DT40 TDP1 CPT = DT40-hTDP1 cell growth loss with CPT; 420,000 compounds, 12% hits; Potency, µM (titrated, usually from 46.2 µM), for the others: top-dose activity change, negative = growth inhibition, most hits filed as inhibitors; chicken DT40 Tdp1-/-;hTDP1 cells + 20 nM CPT, ATP luminescence, 48 h; AID 686979; also: potency is read from the fitted curve at half-maximal effect; nearly all actives have a fitted effect of over 55% in size
#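 Cell growth measured by CellTiter-Glo luminescence after a minimum 48 h, 37 C compound exposure with 20 nM CPT in Tdp1-knockout DT40 cells stably expressing hTDP1, seeded 400/well; qHTS titration format.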
# TDP1 cell noCPT = qHTS for Inhibitors of human tyrosyl-DNA phosphodiesterase 1 (TDP1): qHTS in cells in absence of CPT; DT40 Tdp1-/- hTDP1 cells, no CPT, ATP luminescence, 48 h; Potency, µM (highest dose often 46.2 µM), inactives show at the top dose activity change, negative = growth inhibition, hits mostly inhibitors; 420,000 compounds, 15% hits; also: potency is read from the fitted curve at half-maximal effect; nearly all actives have a fitted effect of over 55% in size
#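 Camptothecin absent (DMSO only). Human TDP1-complemented DT40 knockout cells, 400 cells/well, 37 °C for minimum 48 hr; ATP measured via CellTiter-Glo, 30 min dark incubation, luminescence.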
# HT1080-NT tox = kills 2HG-producing HT-1080-NT fibrosarcoma cells; HT-1080-NT fibrosarcoma viability, CellTiter-Glo ATP luminescence, 48 h; Potency, µM (series often up to 46.1 µM), without a hit: at the highest dose activity, negative = less viability, actives largely listed as cytotoxic; 360,000 compounds, 1.6% hits;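 also: NT is the 2HG producing partner of a matched IDH1 knockdown line; potency is read from the fitted curve at half-maximal effect; 0% = DMSO-treated cells and -100% = media-only wells without cells; nearly all actives have a fitted effect of over 55% in size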
#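 750 cells/well, RPMI + 5% FBS; 2 h settle, compound pin-transfer, 48 h at 37 degrees C. CellTiter-Glo 10 min RT, luminescence. Normalized to DMSO and media-only wells.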
# * marks the source's active call; other numbers are inactive results; ? = inconclusive; . = not tested or not shown. Unless noted, calls follow the shape of the dose curve; as a rule, active = well fitted curve in the direction sought with a large enough effect; inconclusive = small, poorly fitted or top-dose-only effect, or another doubt; inactive = no such curve, though single readings can be large; an effect the other way counts as inactive or inconclusive. Unless noted, % is scaled to controls: 0 for no effect and ±100 for the full control effect.
SMILES,IL1B secr inh,HT1080 IDH1KD tx,DT40 TDP1 CPT,TDP1 cell noCPT,HT1080-NT tox
Cn1nc(C(=O)Nc2cccc(C(F)(F)F)c2)c2c1-c1ccccc1S(=O)(=O)C2,.,.,-3%,1%,.
Cc1ccc(S(=O)(=O)N(C)C[C@@H]2Oc3ccc(NS(=O)(=O)c4ccccc4)cc3CC(=O)N([C@@H](C)CO)C[C@H]2C)cc1,9,-2%,?,?,-14%
C[C@@H](CN1C2=NC[C@H](C)N2C[C@H]1Cc1ccc(O)cc1)NC(=O)CCC1CCCCC1,-17,-13%,12µM*,13µM*,1%
O=C(NC(=S)Nc1ccc(Cc2ccncc2)cc1)c1ccc(F)cc1,23,-6%,?,16µM*,-5%
O=C(C1CCN(S(=O)(=O)c2ccccc2)CC1)N1CCC1,1,4%,-4%,-15%,-14%
COc1ccc(CCNC(=O)Cc2ccccc2)cc1OC,-1,7%,1%,9%,-4%
CCn1c(=O)cc(SCC(=O)Nc2ccc(C)cn2)c2ccccc21,?,8%,?,29µM*,7%
O=C(c1ccccc1F)N1CCN(c2ccc([N+](=O)[O-])c(NCc3cccnc3)c2)CC1,.,-18%,?,?,-21%
CCCCCCCCCCCCCCCC(=O)OC[C@H](COP(=O)([O-])OCC[N+](C)(C)C)OC(=O)CCCCCCCCCCCCCCC,.,.,11%,-7%,.
O=C(CSc1nnc(NC2CCCCC2)s1)NCc1ccco1,4,-4%,14%,?,-1%
COc1ccc(N2CCN(C(=O)Cc3csc(NC(=O)Nc4ccccc4OC)n3)CC2)cc1,-18,-11%,16µM*,16µM*,-11%
COc1ccc(OC)c(-c2csc(NC(=O)CSc3ccccc3)n2)c1,?,1%,?,13µM*,-1%
Cc1nc(Nc2ccc(Cl)cc2Cl)sc1C(=O)Nc1ccccc1,-94*,26%,26µM*,18µM*,18%
Cc1ccc(-c2nc3c(c(SCC(=O)N4CCOCC4)n2)Cc2c(CO)cnc(C)c2O3)cc1,5,-1%,23µM*,10µM*,3%
COc1ccc(S(=O)(=O)N2CCCCC2c2cc(C(=O)Nc3ccc(F)c(Cl)c3)no2)cc1 (configuration not stated),-17,?,16µM*,16µM*,?
CCOC(=O)C1(Cc2ccccc2)CCN(Cc2cnn(C(C)C)c2)CC1,33,0%,15%,-24%,0%
CC(C)Oc1ccc(C(=O)Nc2nnc(SCC(=O)N3CCOCC3)s2)cc1,4,-4%,-18%,-23%,-2%
OC(CSc1ccccc1)CN1CCN(c2cccc(Cl)c2)CC1 (configuration not stated),-17,2%,?,21µM*,-18%
Cc1ccc2oc(=O)n(CC(=O)O)c2c1,10,9%,0%,-13%,4%
Cc1cccc(C)c1-n1c(C)cc(/C=N/NC(N)=S)c1C,80,?,7.3µM*,8.2µM*,?
O=C(NCCc1nc2ccccc2[nH]1)/C(=C/c1ccco1)NC(=O)c1ccc(Br)cc1,0,-9%,23µM*,?,-14%
COc1ccc(-c2[nH]c(-c3ccc(O)cc3)nc2-c2ccccc2)cc1,.,.,15µM*,?,.
Oc1c(C(c2ccccc2F)N2CCCCC2)sc2nc(-c3ccco3)nn12 (configuration not stated),.,.,8%,2%,.
CCOC(=O)c1cnc2ccc(OCC)cc2c1NCc1ccccc1OC,-89*,?,5.2µM*,5.2µM*,21µM*
COc1ccc(CCNc2nc(SCc3ccccc3F)nc3ccccc23)cc1OC,.,.,3.7µM*,3.7µM*,.
SMILES,IL1B secr inh,HT1080 IDH1KD tx,DT40 TDP1 CPT,TDP1 cell noCPT,HT1080-NT tox
Cc1ccc2nc3c(cc(C(=O)NCC4CCCO4)c(=N)n3C(C)C)c(=O)n2c1 (configuration not stated),.,.,-4%,-20%,.
CCCc1cc(NC(=O)COC(=O)c2nccnc2N)n(-c2ccccc2)n1,27,3%,0%,-22%,7%
O=S1(=O)CC(N2CCCCC2)CN1Cc1cn(Cc2ccc(Cl)cc2)nn1 (configuration not stated),-11,-3%,4%,-27%,21%
CNC(=O)c1c(NC(=O)c2ccco2)sc2c1CCC2,-25,-12%,?,?,-5%
COc1ccc(CNC(=O)c2ccc(-c3cnn(C)c3)c3ccoc23)cc1OC,-22,-5%,-73%,?,1%
O=C(Nc1ccc2c(c1)CCC2)C1CCN(c2c3c(nc4ncnn24)CCC3)CC1,-18,?,23µM*,21µM*,?
CCCOc1cc(C)c(S(=O)(=O)NC2CC(C)(C)NC(C)(C)C2)cc1C,?,-26%,?,?,-14%
S=C(NCCc1ccccc1)NCC(c1ccco1)N1CCCCC1 (configuration not stated),?,-18%,?,23µM*,4%
CCCCN(C)CCCNC(=O)c1ccc2nc(N3CCCCC3)sc2c1,.,.,23µM*,?,.
COc1ccc(NC(=O)C2=C(C)Nc3c(C(=O)Nc4ccc(C)cc4)cnn3C2c2cccc(Cl)c2)cc1 (configuration not stated),.,.,?,-27%,.
FC(F)(F)c1cccc(Nc2nc3nonc3nc2Nc2ccc(Cl)cc2)c1,.,.,0.23µM*,0.58µM*,.
CCc1ccc(N(CC)C(=O)c2cn(C)c(=O)c3ccccc23)cc1,17,6%,12%,-4%,19%
Cc1ccc(-c2nnc(Nc3cccc(C(F)(F)F)c3)c3ccccc23)cc1S(=O)(=O)N1CCOCC1,.,.,9.2µM*,8.2µM*,.
COc1cc(OC)cc(-c2cc(N)n(S(=O)(=O)c3cccc4nsnc34)n2)c1,-19,0%,?,?,-3%
C[C@@H]1CC[C@]2(O[C@H](CCO)C[C@H](O)[C@H]2O)O1,27,17%,1%,15%,12%
Cc1onc(-c2ccccc2)c1C(=O)NC(=S)NNC(=O)c1ccc(O)cc1,61,?,?,13µM*,-15%
O=C(Nc1ccc(Cl)c(-c2nc3ccccc3o2)c1)c1cccc2c(Cl)cccc12,.,.,4%,-5%,.
O=C(NCc1cccnc1)c1nn(-c2ccc(F)cc2)nc1CO,.,.,-4%,?,.
Cc1ccc(CC(=O)Nc2ccc(Cl)cn2)cc1,-6,9%,9%,-18%,12%
O=C(NCCCN1CCOCC1)c1ccc(Cl)cc1Cl,-1,7%,5%,12%,-1%
O=S(=O)(Cc1ccccc1)N1CCN(Cc2ccc3c(c2)OCO3)CC1,-18,-5%,-20%,-28%,-14%

# Screening data deposited in PubChem BioAssay by National Center for Advancing Translational Sciences (NCATS).
